# An excerpt weighted towards active compounds, which were near 17% of everything screened.
# TDP1 inh – inhibitors of human tyrosyl-DNA phosphodiesterase TDP1; Q9NUW8; recombinant TDP1, AlphaScreen DNA substrate cleavage; Potency, µM (series often up to 130 µM), hits mostly inhibitors; 0.28% of 350,000 active; AID 485290; note: nearly all actives have a fitted effect of over 40% in size
# Target sequence (Q9NUW8 whole entry, looked up): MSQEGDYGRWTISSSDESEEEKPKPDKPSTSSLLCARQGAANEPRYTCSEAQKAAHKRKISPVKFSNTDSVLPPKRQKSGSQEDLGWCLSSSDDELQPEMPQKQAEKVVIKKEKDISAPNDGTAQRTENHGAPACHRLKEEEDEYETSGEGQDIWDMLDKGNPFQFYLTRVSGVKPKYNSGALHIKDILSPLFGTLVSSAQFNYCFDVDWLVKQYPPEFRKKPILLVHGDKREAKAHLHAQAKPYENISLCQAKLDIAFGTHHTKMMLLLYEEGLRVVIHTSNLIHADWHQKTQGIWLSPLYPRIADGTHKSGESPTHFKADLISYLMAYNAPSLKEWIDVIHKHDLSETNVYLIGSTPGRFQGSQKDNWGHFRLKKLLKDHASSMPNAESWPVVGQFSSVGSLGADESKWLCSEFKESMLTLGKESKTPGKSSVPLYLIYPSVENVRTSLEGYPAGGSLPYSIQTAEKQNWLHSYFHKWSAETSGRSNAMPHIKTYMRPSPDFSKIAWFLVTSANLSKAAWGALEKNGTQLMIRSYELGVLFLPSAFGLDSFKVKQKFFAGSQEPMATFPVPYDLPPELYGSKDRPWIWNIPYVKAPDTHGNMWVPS
#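 Enzyme-compound mixtures sat 15 min at room temperature, followed by a 5 min reaction with 15 nM final substrate and 10 min with AlphaScreen beads. Recombinant human Tdp1 was used at 1 nM final.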
# ClpP mod – qHTS Assay for Activators of ClpP. AID 651965, 2013. Potency, µM (highest dose often 57.5 µM). 1.9% of 340,000 active. ATP-dependent Clp protease proteolytic subunit (Bacillus subtilis (strain 168)), P80244. purified B. subtilis ClpP, FRET peptide cleavage, 20 min; active = well fitted falling curve with a large enough effect; inconclusive = small, poorly fitted or top-dose-only effect; inactive = no such curve, though single readings can be large or run the other way; note: the source files actives as falling curves though it sought activators and does not explain the sign; nearly all actives have a fitted effect of over 65% in size
#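 ClpP 10 microg/mL final, pH 8 Tris/KCl buffer with BSA, glycerol, Tween-20; compound pinned in; FRET-FV substrate; RT 20 min; Ex320/Em430; ΔFRET vs ADEP 5.8 microM, DMSO, no enzyme.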
# TDP1 cell noCPT – qHTS for Inhibitors of human tyrosyl-DNA phosphodiesterase 1 (TDP1): qHTS in cells in absence of CPT. DT40 Tdp1-/- hTDP1 cells, no CPT, ATP luminescence, 48 h. Potency, µM (top dose mostly 46.2 µM), hits mostly inhibitors. 15% of 420,000 active. AID 686978, 2013; note: nearly all actives have a fitted effect of over 55% in size
#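 Luminescent ATP content (CellTiter-Glo) served as the growth readout. Knockout chicken DT40 cells expressing human TDP1 were exposed to compounds without camptothecin for a minimum 48 hr at 37 °C.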
# TDP1 cell CPT – DT40-hTDP1 cell growth loss with CPT; AID 686979; Potency, µM (highest dose often 46.2 µM), hits mostly inhibitors; 12% of 420,000 active; chicken DT40 Tdp1-/-;hTDP1 cells + 20 nM CPT, ATP luminescence, 48 h; note: nearly all actives have a fitted effect of over 55% in size
#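 Chicken DT40 Tdp1-/- cells complemented with human TDP1, 400 cells/well, exposed to compounds plus 20 nM camptothecin for at least 48 h at 37 C; viability read as ATP content by CellTiter-Glo luminescence.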
# Numbers stand for hits; n = inactive; u = inconclusive; x = no result shown; [ ] = dose if it differs, or a comment. Unless noted, calls come from the whole dose curve; as a rule, active = well fitted curve in the direction sought with a large enough effect; inconclusive = small, poorly fitted or top-dose-only effect, or another doubt; inactive = no such curve, though single readings can be large; an effect the other way counts as inactive or inconclusive.
SMILES,TDP1 inh,ClpP mod,TDP1 cell noCPT,TDP1 cell CPT
Cc1noc2ncnc(N3CCCC3)c12,n,n,n,n
O=C(Nc1ccc(Oc2ccccc2)cc1)C1CC1,n,n,18.4µM,20.6µM
CCOc1ccc(/C=N/NC(=O)c2c(C)n(C)c3ccc(OC)cc23)cc1,n,n,5.8µM,5.2µM
O=C(Nc1cc(C(=O)N2CCN(CCO)CC2)c2c(c1)ncn2C1CCCC1)c1ccccc1,x,x,n,n
Cn1nnnc1SCCCNCc1cccc(OCc2ccccc2)c1,n,n,u,u
c1ccc2c(C[C@@H]3CNCCN3CC3CCCCC3)cccc2c1,n,n,16.4µM,14.6µM
C#CCOCCOCCOCCNc1nc(N2CCOCC2)nc(N2CCN(C(=O)Cn3cc(CCCCN)nn3)CC2)n1,x,n,n,n
COc1ccc(CNC(=O)Cn2c(=O)cc(-c3ccccc3)c3c(C)nn(C)c32)cc1,n,u,n,n
O=C(O)CCC(=O)Nc1ccccc1C(=O)NCc1ccco1,n,n,n,n
Cn1nc(CC(=O)NCc2ccc(C(F)(F)F)cc2)c2ccccc2c1=O,n,n,10µM,29µM
Cc1ccccc1NC(=S)C1=C(O)c2sccc2N(C)S1(=O)=O,n,n,u,u
Cc1cc(Sc2nnc(/N=C/N(C)C)s2)c2ccccc2n1,n,n,7.3µM,5.8µM
Nc1c(N(Cc2ccccc2)C(=O)COc2cccc(Cl)c2)c(=O)[nH]c(=O)n1Cc1ccccc1,n,n,u,20.6µM
Cc1ccc(C)c(Nc2ncnc3c2cnn3-c2ccc(F)cc2)c1,n,n,u,u
OCCNCc1c(OCc2ccc(Cl)cc2)ccc2ccccc12,x,x,23µM,18µM
CCOc1cc(C(=O)Nc2ccc3c4c(cccc24)C(=O)N3CC)cc(OCC)c1OCC,n,n,23µM,u
COc1ccc2c(c1)-c1nc(-n3ncc(C(=O)NCc4cccnc4)c3C3CC3)ncc1CC2,x,x,23µM,n[9.04 µM]
Cc1onc(-c2c(F)cccc2Cl)c1C(=O)OCC(=O)NC(=O)NCC(C)C,n,x,7.31µM,n
O=C(Nc1ccc(F)cc1)/C(=C1/CCCCCN1)[N+](=O)[O-],n,n,n,n
COc1cc2cc(CN(CCO)C(=O)c3cccs3)c(=O)[nH]c2cc1OC,n,32µM,n,n
CN(C(=O)COC(=O)/C=C/c1ccc(Cl)c(Cl)c1)c1c(N)n(Cc2ccccc2)c(=O)[nH]c1=O,n,n,16.4µM,9.2µM
CC1Cc2cc(S(=O)(=O)N3CCN(c4ccc(Cl)cc4)CC3)ccc2N1C(=O)C1CC1 (stereo not drawn),n,n,13µM,16µM
CCC1C(=O)NCCN1Cc1ccc2c(c1)CN(Cc1ccc3c(c1)OCCO3)CCO2 (stereo not drawn),x,x,n,u
CCCCNC(=O)c1c(N)[nH]c(C(=O)c2ccccc2)c1-c1ccc(Cl)cc1,x,n,n,n
Cc1nn(-c2ccccc2)c(Cl)c1/C=C1\SC(=S)NC1=O,n,n,u,u
SMILES,TDP1 inh,ClpP mod,TDP1 cell noCPT,TDP1 cell CPT
COC(=O)[C@@]1(Cc2ccccc2)[C@@H]2C(=CC(=O)[C@H]2CC(=O)C(=O)N(C)C)CN1C(=O)c1ccccc1,n,n,8.2µM,9.2µM
CC(C)c1nc2ccccc2c2nnc(SCC(=O)NCc3ccco3)n12,n,n,u,16µM
CCOc1ccc(NC(=O)Cn2cc(C(=O)c3ccc(C)c(C)c3)c(=O)c3cc4c(cc32)OCCO4)cc1,n,n,n,n
Cc1c(C(=O)OCC(C)C)[nH]c2c1C(=O)CC(c1ccco1)C2 (stereo not drawn),n,n,0.82µM,0.82µM
COc1ccc(C2c3[nH]c4ccccc4c3CCN2C(=O)c2ccccc2C(C)=O)c(F)c1 (stereo not drawn),x,n,u,u
CC1CCN(S(=O)(=O)N2CCC(C(=O)NC(C)c3ccccc3)CC2)CC1 (stereo not drawn),x,n,u,10µM
O=C(COc1ccc2c(-c3ccccc3)cc(=O)oc2c1)Nc1ccc(CCO)cc1,n,n,7.31µM,8.2µM
CCOC(=O)c1cccc(NS(=O)(=O)c2ccc(-c3cnc(C4CC4)o3)cc2)c1,n,n,2.6µM,2.3µM
Cc1ccc(S(=O)(=O)/N=C(\Sc2ccccc2)c2ccccc2)cc1,n,n,6.5µM,5.8µM
N#Cc1ccccc1OCc1cccc(S(=O)(=O)N2CCOCC2)c1,n,n,n,n
O=C(Nc1ccc(Br)c(Br)c1)C1CCCO1 (stereo not drawn),x,x,n,n
Cc1ccc(OCCOc2cccc3ccc(C)nc23)c([N+](=O)[O-])c1,n,x,16µM,u
CCOc1ccc(NC(=O)c2ccccc2C(=O)c2ccccc2)cc1OCC,x,n,u,u
COC(=O)c1ccc(NC(=O)CSc2nc(=O)n3cccc(C)c3n2)cc1,n,n,u,18µM
Cc1cccc(NC(=O)CSc2nnc3ccc(-c4cccnc4)nn23)c1,x,n,u,n
OC(c1ccccc1)(c1nc(-c2ccccc2)cs1)C(F)(F)F (stereo not drawn),x,n,21µM,18µM
COc1cc(CNCCSc2nnnn2C)ccc1OCc1ccccc1,n,n,u,u
CN1/C(=C/C(=S)NC(=O)C2CCC2)C(C)(C)c2ccccc21,n,n,18µM,16µM
O=C(Nc1ccccc1Br)c1cnn2c1NC(=C1CC1)C=C2C(F)F,x,n,u,n
CC1(C)C(=O)N(CC(=O)Nc2ccc(Br)cc2F)c2ccccc21,n,n,n,n

# Screening data deposited in PubChem by National Center for Advancing Translational Sciences (NCATS).
